Measured values published in PubChem BioAssay AID1159580 (chemical genetic matrix, 2015).
Values joined by “and” are separate entries in the source; they are usually repeats but may differ in a detail not shown here. Identical values can stand only once. About 2,000 (36%) of roughly 5,500 compounds were called active. Another 18% or so got no clear call; they are omitted. No stated cut-off is given here; in the data, active means normalized growth mostly below about 0.91 (no sharp cut-off); inconclusive means no clear call, values can overlap the other calls; inactive means mostly above about 0.92. Some of the results follow.

Test: chemical genetic growth profiling, strain panel (AID 1159580);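 further: tested at 20 µM; growth read once vehicle control cultures reached saturation at 30 °C; 1 = growth at the plate median or of vehicle wells; lower values mean less growth of the strain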
Settings: S. cerevisiae deletion strains, growth OD

Measured: normalized growth

NS(=O)(=O)c1cc(C2(O)NC(=O)c3ccccc32)ccc1Cl (stereo not given)
inactive: locus YAL021C, strain ccr4, active compounds read low 0.958 | locus YAL026C, strain drs2, active compounds read low 0.991 | locus YAL030W, strain snc1, active compounds read low 0.993 | locus YBL061C, strain skt5, active compounds read low 0.996 | locus YBR009C, strain hhf1, active compounds read low 1.01 | locus YBR021W, strain FUR4, active compounds read low 1.02 | locus YBR023C, strain chs3, active compounds read low 0.992 | locus YBR171W, strain sec66, active compounds read low 0.985 | locus YBR229C, strain ROT2, active compounds read low 1.01 | locus YBR231C, strain swc5, active compounds read low 0.972 | locus YBR279W, strain paf1, active compounds read low 0.996 | locus YCL011C, strain gbp2, active compounds read low 0.99 | locus YCL016C, strain dcc1, active compounds read low 0.987 | locus YCL029C, strain bik1, active compounds read low 1.02 | locus YCL061C, strain MRC1, active compounds read low 0.986 | locus YCL069W, strain vba3, active compounds read low 0.999 | locus YCR088W, strain abp1, active compounds read low 0.994 | locus YDL005C, strain med2, active compounds read low 0.974 | locus YDL035C, strain GPR1, active compounds read low 0.997 | locus YDL040C, strain nat1, active compounds read low 0.995 | locus YDL074C, strain BRE1, active compounds read low 1.03 | locus YDL101C, strain DUN1, active compounds read low 1.02 | locus YDL134C, strain PPH21, active compounds read low 1 | locus YDL185W, strain tfp1, active compounds read low 1.03 | locus YDL192W, strain arf1, active compounds read low 1.01 | locus YDR001C, strain nth1, active compounds read low 0.99 | locus YDR069C, strain doa4, active compounds read low 0.993 | locus YDR101C, strain arx1, active compounds read low 1 | locus YDR137W, strain rgp1, active compounds read low 1.01 | locus YDR159W, strain sac3, active compounds read low 1.01 | locus YDR162C, strain NBP2, active compounds read low 1.01 | locus YDR195W, strain ref2 0.929 | locus YDR297W, strain sur2, active compounds read low 0.995 | locus YDR318W, strain mcm21, active compounds read low 1.02 | locus YDR334W, strain swr1, active compounds read low 1.01 | locus YDR335W, strain msn5, active compounds read low 0.991 | locus YDR388W, active compounds read low 1.02 | locus YDR392W, strain spt3, active compounds read low 1.04 | locus YDR502C, strain sam2, active compounds read low 1.02 | locus YEL003W, strain gim4, active compounds read low 0.985 | locus YEL037C, strain rad23, active compounds read low 0.992 | locus YEL061C, strain CIN8 (second series), active compounds read low 1 | locus YEL061C, strain CIN8, active compounds read low 1.01 | locus YER015W, strain faa2, active compounds read low 0.985 | locus YER016W, strain bim1, active compounds read low 0.997 | locus YER110C, active compounds read low 1.02 | locus YER111C, strain swi4, active compounds read low 0.997 | locus YER155C, strain BEM2 (second series), active compounds read low 0.939 | locus YER155C, strain BEM2, active compounds read low 1.01 | locus YER167W, strain BCK2, active compounds read low 1.01 | locus YFR010W, strain ubp6, active compounds read low 0.982 | locus YGL078C, strain dbp3, active compounds read low 1.02 | locus YGL086W, strain mad1, active compounds read low 1.01 | locus YGL167C, strain pmr1, active compounds read low 0.99 | locus YGL173C, strain kem1, active compounds read low 0.968 | locus YGL227W, strain vid30, active compounds read low 0.997 | locus YGL240W, strain doc1, active compounds read low 0.964 | locus YGL248W, strain PDE1, active compounds read low 1.02 | locus YGL253W, strain hxk2, active compounds read low 1 | locus YGR078C, strain PAC10, active compounds read low 1.02 | locus YGR135W, strain pre9, active compounds read low 1.04 | locus YGR229C, strain SMI1, active compounds read low 1.01 | locus YGR252W, strain gcn5, active compounds read low 0.991 | locus YHR013C, strain ard1, active compounds read low 0.952 | locus YHR027C, strain rpn1, active compounds read low 0.99 | locus YHR030C, strain SLT2, active compounds read low 1.01 and 0.984 | locus YHR079C, strain IRE1 (second series), active compounds read low 1.01 | locus YHR079C, strain IRE1, active compounds read low 0.99 | locus YHR094C, strain hxt1, active compounds read low 1.01 | locus YHR129C, strain ARP1, active compounds read low 1.01 | locus YHR142W, strain chs7, active compounds read low 1.01 | locus YHR200W, strain rpn10, active compounds read low 1.02 | locus YIL066C, strain RNR3, active compounds read low 1.01 | locus YIL073C, strain SPO22, active compounds read low 1.06 | locus YIL125W, strain kgd1, active compounds read low 1.01 | locus YIR030C, strain dcg1, active compounds read low 1.03 | locus YJL092W, strain hpr5, active compounds read low 0.993 | locus YJL095W, strain BCK1 (second series), active compounds read low 0.997 | locus YJL095W, strain BCK1, active compounds read low 1.03 and 0.98 | locus YJL115W, strain asf1, active compounds read low 0.983 | locus YJL129C, strain trk1, active compounds read low 0.979 | locus YJL134W, strain LCB3, active compounds read low 1 | locus YJL154C, strain vps35, active compounds read low 0.984 | locus YJL164C, strain tpk1, active compounds read low 0.981 | locus YJL166W, strain qcr8, active compounds read low 0.977 | locus YJL168C, strain set2, active compounds read low 1.02 | locus YJL187C, strain SWE1 (second series), active compounds read low 1.03 | locus YJL187C, strain SWE1, active compounds read low 0.991 | locus YJR043C, strain POL32, active compounds read low 0.986 | locus YJR066W, strain TOR1, active compounds read low 0.946
